Pyk2 oligo antag – antagonists of Pyk2 self-association, primary screen, Q293 cells, FERM NanoBiT luminescence, HTS. active compounds read low. Protein-tyrosine kinase 2-beta (Homo sapiens), Q14289. z-score (the deposit names both 25 µM and 10 µM). 99,000 compounds, 0.83% hits. AID 1347419, 2020;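 active = Z-score of -3 or lower, scaled per plate to the spread of control and sample wells; inactive = z-score above -3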;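 note: negative z-score means lost luminescence so less FERM oligomerization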
CYP2C19 activ – human CYP2C19 activators, primary screen, biochemical, luminescence | activation factor at 5 µM | 96,000 tested, under 10 active | recombinant CYP2C19, luciferin-H EGE luminescence; active compounds read high; 0 = fully inhibited enzyme, 1 = untreated enzyme | Cytochrome P450 2C19 (Homo sapiens), P33261 | AID 1025, 2008;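 active = activation factor of at least 2 at 5 µM in the primary screen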;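 note: 0 = wells with 2.5 mM tranylcypromine and 1 = vehicle-only wells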
Target sequence (P33261 whole entry, looked up): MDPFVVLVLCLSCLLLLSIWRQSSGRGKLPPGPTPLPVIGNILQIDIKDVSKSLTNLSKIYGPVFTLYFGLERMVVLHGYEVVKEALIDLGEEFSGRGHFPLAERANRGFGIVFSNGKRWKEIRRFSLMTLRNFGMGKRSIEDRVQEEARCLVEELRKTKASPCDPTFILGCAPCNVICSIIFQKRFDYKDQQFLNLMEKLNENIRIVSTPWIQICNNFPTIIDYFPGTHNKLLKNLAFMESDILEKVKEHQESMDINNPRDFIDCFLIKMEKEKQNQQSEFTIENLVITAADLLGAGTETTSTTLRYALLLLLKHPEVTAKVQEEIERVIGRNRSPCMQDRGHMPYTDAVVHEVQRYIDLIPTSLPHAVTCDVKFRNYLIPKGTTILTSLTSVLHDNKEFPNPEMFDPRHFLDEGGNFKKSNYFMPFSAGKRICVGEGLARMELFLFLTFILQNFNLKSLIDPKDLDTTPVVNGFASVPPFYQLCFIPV
CYP2C9 act – human CYP2C9 activators, primary screen, biochemical, luminescence; Cytochrome P450 2C9 (Homo sapiens), P11712; recombinant CYP2C9, luciferin-H conversion; active compounds read high; factor 1 = untreated enzyme, 0 = blocked; activation factor at 5 µM; 96,000 compounds, 1.4% hits; AID 1024, 2008;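 active = activation factor of 2 or more for CYP2C9 at a 5 µM dose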;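 note: 0 = sulfaphenazole-blocked wells and 1 = vehicle-only wells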
CYP2C19 inhib – blockers of cytochrome P450 2C19 activity – biochemical, luminescence, ADME assay, primary screen | P33261 | CYP2C19 Supersomes, luciferin-H EGE luminescence, 30 min | inhibition, % at 5 µM | 96,000 compounds, 21% hits;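 active = CYP2C19 inhibition above a set limit at 5 µM in the primary screen, cut at about 50% in these data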;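 note: plate controls were negative control wells for no effect and 2.5 mM tranylcypromine positive control for full effect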
CYP2C9 inhib – blockers of cytochrome P450 2C9 activity – biochemical, luminescence, ADME assay, primary screen; CYP2C9 Supersomes, luciferin-H conversion; inhibition, % at 5 µM; P11712; AID 777, 2007; 96,000 compounds, 20% hits;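 active = blocking of liver enzyme CYP2C9 beyond about 50% at 5 µM, limit read from the data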
* = called active by the depositor; / = no result shown. This is a sample that favours compounds with a hit; in the whole collection about 28% have one here.

SMILES	Pyk2 oligo antag	CYP2C19 activ	CYP2C9 act	CYP2C19 inhib	CYP2C9 inhib
CC(C)OCCCNC(=O)CCSc1ccc(Cl)cc1	0.63	0.4	0.2	63*	78*
O=C(Nc1ccc2c(c1)OCO2)C1CC(c2ccccc2Cl)=NO1 (stereo not drawn)	0.2	0.1	1.8	94*	-75
CCCN1C=CC(=C/C=C(\C#N)C(=O)OCC)C=C1	/	1	0.6	-3	36
COc1cc(/C=N/NC(N)=O)cc(Br)c1OCc1ccccc1C	0.49	1.2	1	-16	-4
O=C(CSc1nc2ccccc2o1)Nc1nncs1	0.42	0.7	0.4	33	55*
Cc1ccc2nc(-c3cccc(S(=O)(=O)N(C)C)c3)cn2c1	-0.91	0.9	0.9	14	14
Cc1cccc(OCCNc2nc3c(c(=O)n(C)c(=O)n3C)n2C)c1	1.1	0.8	0.7	17	29
CC(=O)NC(CCS(C)(=O)=O)C(=O)Nc1cccc2ccccc12 (stereo not drawn)	/	0.9	0.5	6	54*
CCOc1ccc(C(=O)N2CCSC2=S)cc1	-0.19	/	/	/	/
Cn1cnnc1SCc1ccccc1	-0.17	1.1	1.2	-13	-22
Cc1cc(C)c(C#N)c(SCC(=O)Nc2ccc3c(c2)OCO3)n1	0.08	0.9	1	11	0
Cc1c(C(=O)N2CCOCC2)[nH]c2c1C(=O)CC(c1ccc(Cl)cc1)C2 (stereo not drawn)	1.2	0.9	0.3	14	66*
O=C1c2ccccc2C(Nc2ccc3c(c2)OCCO3)N1Cc1ccc2c(c1)OCO2 (stereo not drawn)	/	0.2	0.2	78*	80*
O=C(ONC1=NCCCCC1)c1c(F)cccc1F	0.63	0.1	1.1	91*	-9
O=C(NCCCn1ccnc1)C1c2ccccc2Oc2ccccc21	0.23	0	0	100*	98*
Cc1c(NC(=O)c2ccc3c(c2)OCO3)cccc1-c1nc2ccccc2o1	-0.51	0.5	0.3	50	69*
CCc1c(C)sc(NC(=O)OC)c1C(N)=O	0.41	1	1	3	-2
CCOc1ccc(N2C(=O)/C(=C/c3cc(OC)c(OC)c(OC)c3)N(CC(=O)OC)C2=S)cc1	-2.5	0.5	0.6	54*	42
O=C(c1ccc(Br)cc1)N1CCN(S(=O)(=O)c2ccccc2)CC1	/	0.3	0.6	70*	42
CC1=C(C(=O)OCC(C)C)[C@]23C(=O)c4ccccc4[C@@]2(O1)OC(N)=C3C#N	0.71	/	/	/	/
S=C(c1ccc2c(c1)OCO2)N1CCCCC1	0.42	0.1	0.6	94*	38
CCOc1ccc(CCNC(=O)CN2CCN(Cc3ccccc3C)C2=O)cc1OCC	1.7	0.6	0.6	36	36
COc1cccc(CNC(=O)Cn2c(=O)oc3ccccc32)c1OC	/	0.3	1	66*	4
O=C(c1n[nH]c2c1CCCC2)n1ccnc1	/	0.8	0.5	16	52*
Cc1cc(C(=O)CSc2n[nH]c(N)n2)c(C)n1-c1ccccc1	-0.41	0.1	0.4	87*	58*
SMILES	Pyk2 oligo antag	CYP2C19 activ	CYP2C9 act	CYP2C19 inhib	CYP2C9 inhib
CCN1CCN(CCCNC(=O)C2CCCN(c3nnc(-n4cccc4)s3)C2)CC1 (stereo not drawn)	-0.2	0.9	0.8	6	19
Cc1nc2cccc(C)n2c(=O)c1Cl	-0.52	1	1.1	1	-14
O=C(CN1CCC(n2nnc3cc(F)ccc32)CC1)NC1CCCCC1	0.19	0.4	0.4	58*	60*
COc1ccc(NC(=O)CN2c3cccc4cccc(c34)S2(=O)=O)c(OC)c1	-1.8	0.1	0.6	91*	37
Cc1ccc(Cl)cc1NC(=O)CC(O)(C(F)(F)F)C(F)(F)F	-0.47	0.3	0.6	75*	37
CCN(CC(=O)NC(=O)NCc1ccco1)Cc1nc2ccccc2c(=O)[nH]1	0.18	0.3	0.6	68*	45
O=C(C1CCN(S(=O)(=O)c2ccc(Br)s2)CC1)N1CCc2ccccc21	-0.49	0.6	0.9	43	12
CN1CCCc2cc3c(C(F)(F)F)cc(=O)oc3nc21	0.68	0.9	0.9	14	10
O=C(COc1ncnc2scc(-c3ccccc3)c12)NC1CCCc2ccccc21 (stereo not drawn)	1.3	/	/	/	/
COc1cc(C(=O)NC2CCN(Cc3nnnn3Cc3cccs3)CC2)cc(OC)c1OC	0.02	1	0.6	5	36
Cc1cccc(NC(=O)Cn2c(=O)oc3ccccc32)c1	-0.18	0.4	0.9	58*	6
COc1ccccc1C(=O)N1CCN(Cc2ccc3c(c2)OCO3)CC1	-0.05	/	/	/	/
Cc1ccc(S(=O)(=O)N2c3ccccc3NC(=O)C2CC(=O)Nc2ccccc2)cc1 (stereo not drawn)	0.24	0.4	0.1	57*	89*
Cc1ccc(S(=O)(=O)CCC(=O)N2CCN(c3ccc(Cl)cc3)CC2)cc1	2.9	/	/	/	/
Cc1cc(Br)cc(C)c1OCCCCN(C)C	0.34	0.8	1	20	5
O=C(NCCN1CCOCC1)N1c2ccccc2Sc2ccccc21	2.5	0.9	1.1	8	-14
Cc1cc(C)nc(SCc2nc3ccccc3n2C)n1	1.4	0.6	0.7	43	27
CCOC(=O)C1=C(c2ccccc2)Nc2nc(C)nn2C1c1cccc(OC)c1OC (stereo not drawn)	-1.7	0.9	0.8	14	25
Cc1sc(NC(=O)c2ccco2)c(CN2CCN(c3ccccn3)CC2)c1C	-1.5	0.3	0.1	65*	89*
COc1cccc(-c2cc(C(F)(F)F)n3ncc(C(=O)NCC4CCCO4)c3n2)c1 (stereo not drawn)	-1.7	0.5	0.5	46	55*
CCOC(=O)c1cnc(SCC(=O)c2ccc(C)cc2)nc1N	1.1	/	/	/	/
COc1ccccc1N1CCN(S(=O)(=O)c2c(C)ccc3nsnc23)CC1	-2.2	0.3	0.7	73*	34
Nc1nc(=S)[nH]c2c1C1(CCCCC1)Cc1ccccc1-2	1.4	/	/	/	/
CNC(=O)c1ccc(N(Cc2ccccc2)S(C)(=O)=O)cc1	1.3	0.5	0.6	52*	36
COc1ccc(-c2occ(C(=O)O)c2C(=O)O)cc1	1.7	1	1.1	3	-14
O=C(NC1CCCC1)c1ccc(Br)o1	0.02	0.9	1	7	3
C=CCn1c(SCC(=O)Nc2ncc(Cc3cc(Cl)ccc3Cl)s2)nnc1-c1ccncc1	-0.63	0.4	0.8	56*	17
